Reference: the supplement of paper PMC13380429

Test system: Vero E6 infected with SARS-CoV-2
Assay: inhibition of SARS-CoV-2 cytopathic effect; higher = more antiviral protection, active = above 15
Conditions: 48 h

Measured: inhibition of SARS-CoV-2 cytopathic effect

OCCC#Cc1nc(-c2ccc(F)cc2)c(-c2ccncc2)n1CCCc1ccccc1
inactive: 1 nM 2.21% | 8.33 nM -1.75% | 100 nM -1.41% | 833.33 nM 0.51% | 10000 nM 2.27%

NC(=O)Nc1cc(-c2cccc(F)c2)sc1C(=O)N[C@H]1CCCNC1
inactive: 1 nM -2.18% | 8.33 nM 0.53% | 100 nM -2.2% | 833.33 nM -4.24% | 10000 nM -19.5%

CN1CCN(C2CCN(C(=O)Nc3cc(Oc4ccc(NC(=O)C5(C(=O)Nc6ccc(F)cc6)CC5)c(F)c4)ccn3)CC2)CC1 [golvatinib]
active: 10000 nM 40.8%
inactive: 1 nM 0.88% | 8.33 nM 0.74% | 100 nM 2.78% | 833.33 nM 5.87%

C[C@H]1CCc2c(cc(Br)c(F)c2Br)N1C=O
inactive: 1 nM -0.42% | 8.33 nM -1.13% | 100 nM -1.55% | 833.33 nM -0.53% | 10000 nM -1.25%

Cc1c2oc3c(C)ccc(C(=O)N[C@@H]4C(=O)N[C@@H](C(C)C)C(=O)N5CCC[C@H]5C(=O)N(C)CC(=O)N(C)[C@@H](C(C)C)C(=O)O[C@@H]4C)c3nc-2c(C(=O)N[C@@H]2C(=O)N[C@@H](C(C)C)C(=O)N3CCC[C@H]3C(=O)N(C)CC(=O)N(C)[C@@H](C(C)C)C(=O)O[C@@H]2C)c(N)c1=O [actinomycin-d]
inactive: 1 nM -0.33% | 8.33 nM 1.99% | 100 nM 0.83% | 833.33 nM -8.47% | 10000 nM -14.8%

O=C(NCCCNc1nc(Nc2cccc(NC(=O)N3CCCC3)c2)ncc1I)c1cccs1
inactive: 1 nM -2.02% | 8.33 nM -0.75% | 100 nM 0.52% | 833.33 nM -5.21% | 10000 nM -23.3%

CN1C(=O)N(c2cc(Cl)cc(Cl)c2)C(=O)[C@]12CN(Cc1cc(C(=O)O)cs1)C[C@H]2c1ccc(C#N)cc1
inactive: 1 nM -1.94% | 8.33 nM 0.44% | 100 nM 1.44% | 833.33 nM 0.49% | 10000 nM -0.22%

NCCNC(=O)c1ccc(Cl)cn1 [lazabemide]
inactive: 1 nM 1.32% | 8.33 nM -0.18% | 100 nM -0.23% | 833.33 nM -0.24% | 10000 nM 3.29%

CCCCCCCC/C=C/CCCCCCCC(=O)OC[C@H]1O[C@@H](n2ccc(N)nc2=O)C(F)(F)[C@@H]1O [gemcitabine-elaidate]
inactive: 1 nM -0.31% | 8.33 nM -0.77% | 100 nM -1.9% | 833.33 nM 0.35% | 10000 nM 3%

CNC(=O)[C@H](Cc1c[nH]c2ccccc12)NC(=O)[C@@H](CC(=O)NO)CC(C)C [ilomastat]
inactive: 1 nM 3.69% | 8.33 nM 1.87% | 100 nM -1.16% | 833.33 nM 2.15% | 10000 nM -0.18%

CCc1oc2ccccc2c1C(=O)c1cc(Br)c(O)c(Br)c1 [benzbromarone]
inactive: 1 nM -1.45% | 8.33 nM 0.69% | 100 nM -2.5% | 833.33 nM -0.89% | 10000 nM 0.48%

CCOc1ccc(NC(C)=O)cc1 [phenacetin]
inactive: 1 nM 0.72% | 8.33 nM -3.1% | 100 nM 1.64% | 833.33 nM 0.87% | 10000 nM 0.81%

CCC(CC)[C@H](NC(C)=O)[C@@H]1[C@H](O)[C@@H](C(=O)O)C[C@H]1NC(=N)N [peramivir]
inactive: 1 nM -2.46% | 8.33 nM -0.07% | 100 nM 0.34% | 833.33 nM 0.01% | 10000 nM -0.82%

CS(=O)(=O)c1ccc(-c2nnc(/C=C/c3nnc(-c4ccc(C#N)cc4)o3)n2-c2ccccc2Cl)nc1
inactive: 1 nM 0.69% | 8.33 nM 0.31% | 100 nM -0.3% | 833.33 nM -2.5% | 10000 nM 2.17%

Cc1cc(O)cc2c1O[C@](C)(CCC[C@H](C)CCC[C@H](C)CCCC(C)C)CC2 [D-delta-tocopherol]
inactive: 1 nM 1.56% | 8.33 nM 0.99% | 100 nM 2.25% | 833.33 nM 0.84% | 10000 nM -0.19%

O=C(OC(C(F)(F)F)C(F)(F)F)N1CCC(C(O)(c2ccc3c(c2)OCO3)c2ccc3c(c2)OCO3)CC1
inactive: 1 nM -1.87% | 8.33 nM 0.04% | 100 nM -0.31% | 833.33 nM -1.03% | 10000 nM 0.49%

O=C(Nc1ccncc1)c1cc([N+](=O)[O-])ccc1Cl
inactive: 1 nM -0.14% | 8.33 nM 1.74% | 100 nM -1.69% | 833.33 nM -1.5% | 10000 nM 14.7%
